In PubChem BioAssay AID504332 (National Center for Advancing Translational Sciences (NCATS), 2011):
Several values for one entry are separate records, joined by “and”; a condition that tells them apart may be missing. Identical values can stand only once. Among all 350,000 compounds or so, about 31,000 (8.9%) were called active. Inconclusive results (about 15%) are left out. The call rests on the fitted dose curve; in most records, active means well fitted inhibition curve with a large enough effect; inconclusive means small, poorly fitted or top-dose-only effect; inactive means no such curve, though single readings can be large or run the other way. The full list was thinned out, with actives kept by preference. The source holds several records for some structures; these can differ, active in one and inactive in another.

molecular target: Histone-lysine N-methyltransferase EHMT2 (Homo sapiens) (UniProt Q96KQ7); assay: qHTS Assay for Inhibitors of Histone Lysine Methyltransferase G9a; conditions: G9a H3K9 monomethylation, AlphaScreen, 2 h; series mostly up to 59 µM; activity, negative = inhibition: at the top concentration; further: nearly all actives have a fitted effect of over 75% in size
Sequence (Q96KQ7 913-1193 limits assumed): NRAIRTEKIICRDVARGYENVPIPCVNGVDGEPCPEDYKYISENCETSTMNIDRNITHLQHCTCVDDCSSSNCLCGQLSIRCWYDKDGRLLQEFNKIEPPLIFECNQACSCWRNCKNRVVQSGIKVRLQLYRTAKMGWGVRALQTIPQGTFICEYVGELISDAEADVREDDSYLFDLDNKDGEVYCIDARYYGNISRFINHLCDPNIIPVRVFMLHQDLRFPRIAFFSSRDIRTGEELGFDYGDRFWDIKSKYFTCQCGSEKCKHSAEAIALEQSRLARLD
Outline: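 Quantitative HTS format: methyltransferase activity on a biotin-tagged H3K9 peptide is measured by AlphaScreen, using a rabbit anti-monomethyl-H3K9 antibody with streptavidin donor and anti-IgG acceptor beads. Final levels are 20 nM enzyme, 500 nM peptide, 20 uM SAM; 2 h RT.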
On the % scale 0 is the no-effect control and ±100 the full control effect; potency means the concentration at half of the fitted maximal effect.

activity, negative = inhibition, inactive:
COc1ccc(NC(=O)CCCN2C(=O)CCn3nc(-c4cn(C)c5ccccc45)cc32)cc1OC -18.7%
O=C(CCS(=O)(=O)c1ccccc1)NC1CCCC1 -7.56% [at 102 µM]
Cc1ccc(CNC(=O)CCc2c(C)nc3c(c(C)nn3-c3ccccc3)c2C)cc1 1.65%
COc1cccc(C(=O)Nc2ccc3nc4n(c(=O)c3c2)CCCCC4)c1 1.5%
O=C(CSc1ncn[nH]1)Nc1nsc(-c2ccccc2)n1 2.39%
CN(CC(=O)Nc1ccc(OC(F)(F)F)cc1)C(=O)C1CCC1 -37% [at 12.7 µM]
CCOC(=O)c1ccccc1NC(=O)CC1Nc2ccccc2NC1=O (stereo not drawn) -4.54%
O=C(COc1ccc(Cl)cc1)Nc1ccccc1OCc1cc(=O)n2ccccc2n1 7.45%
COc1ccc(NC(=O)CCCN2C(=O)C(c3ccccc3)Oc3cccnc32)cc1 (stereo not drawn) -1.84%
COc1ccc(Cl)cc1NC(=O)c1oc(C)nc1C 10.9% [at 12.7 µM]
CC(C)CNC(=O)COC(=O)/C=C/c1ccco1 20%
CC(Oc1ccc(Br)cc1)C(=O)NCC(c1ccco1)N1CCCCC1 (stereo not drawn) -6.2% [at 102 µM]
Cc1ccccc1CSc1nc(-c2ccccc2)nc2c1Cc1c(CO)cnc(C)c1O2 0.451%
CCOC(=O)Cc1ccc(NC(=O)Nc2c[nH]c(=O)[nH]c2=O)cc1 -37.2%
CCC1(c2ccccc2)NC(=O)N(CC(=O)c2ccc3c(c2)OCO3)C1=O (stereo not drawn) -7.32% [at 102 µM]
COc1cccc(-n2c(=S)sc3c(=O)n(-c4ccccc4OC)c(SCC4OCCO4)nc32)c1 13.6%
COc1ccc(C2C(=O)N(C3CCCCC3)CC(=O)N2Cc2ccccc2Cl)cc1OC (stereo not drawn) -2.55%
Cc1cc(S(=O)(=O)NC2CCCC2)ccc1-n1cnnn1 17.9%
COc1ccc(NC(=O)N2CCCC(C(=O)Nc3ccccc3OC)C2)cc1 (stereo not drawn) -0.0547% [at 102 µM]
CCOc1ccc(CNC(=O)C2CCCN(S(=O)(=O)N(CC)c3ccc(OCC)cc3)C2)cc1 (stereo not drawn) -17.3%
O=C(NCCCc1ccccc1)c1ccc2c(c1)sc1nc(-c3ccc(F)cc3)cn12 -17.8%
Cc1oc2ccc(O)c(CN3CCCCC3)c2c1C(=O)Nc1cccc(C(F)(F)F)c1 -4.04%
O=C(c1cn(-c2ccccc2)nc1-c1cccnc1)N1CCN(S(=O)(=O)c2ccccc2F)CC1 -2.44% [at 12.7 µM]
COc1ccc([C@@H]2[C@@H]3C(=O)N(C(C)(C)C)C(=O)[C@@H]3[C@]3(Cc4ccccc4)C(=O)N(c4cccc(Br)c4)C(=O)N23)cc1 -84.6% [at 2.33 µM]
Cc1csc2nc(COC(=O)c3ccccc3NC(=O)c3ccccc3Cl)cc(=O)n12 6.79%
O=C1NCCn2nc3ccccc3c21 16.4% [at 2.33 µM]
COc1cc2c(=O)c(S(=O)(=O)c3ccc(C(C)C)cc3)cn(Cc3ccccc3C)c2cc1OC -33.9%
COc1ccc(CNC(=O)c2ccc(NS(=O)(=O)c3ccc4[nH]c(=O)[nH]c4c3)cc2)cc1OC 19.8% [at 12.7 µM]
O=C(C(=O)N1CCc2ccccc2C1)N1CCc2ccccc2C1 17.3%
CCOc1ccc(CCNC(=O)c2csc3c2CCCCC3)cc1 -6.99%
Cc1cc(C)c(NC(=O)Cn2c(SCC(=O)NCc3ccccc3)nc3ccccc32)c(C)c1 4.9%
Cc1cc(/C=C2/SC(=O)N(CC(=O)OC(C)C)C2=O)c(C)n1C 19.4% [at 12.7 µM]
CCCCOc1ccc(-c2ncc(C(=O)OCC)c(N)n2)cc1 6.88% [at 12.7 µM]
CCOC(=O)c1ccc(NC(=O)c2ncn(-c3ccccc3)n2)cc1 7.4%
Cc1ccc2cccc(NC(=O)c3ccc(OC(C)C)cc3)c2n1 4.14%
O=C1N(Cc2ccccc2)c2ccc(Cl)cc2C1(O)c1c[nH]c2ccccc12 (stereo not drawn) -32.9%
CC(=O)Nc1ccc(NC(=O)CSc2nnc(C3CC3)n2-c2ccccc2)cc1 5.42% [at 2.33 µM]
CN1C(=O)c2[nH]nc(-c3ccc(F)cc3)c2C1c1ccccn1 (stereo not drawn) -3.23%
O=C(CSc1nc2ccc(Nc3nc(N4CCOCC4)nc(N4CCOCC4)n3)cc2s1)NCc1ccco1 3.15%
COC(=O)c1ccc(C2C(C(=O)Nc3ccccc3)=C(C)Nc3nc4ccccc4n32)cc1 (stereo not drawn) -7.28%
COc1cc(-c2nn3c(-c4cccc(C)c4)nnc3s2)cc(OC)c1OC -23.6% [at 12.7 µM]
C/C(=N\NC(=O)Cc1ccccc1[N+](=O)[O-])c1cccnc1 79.8% [at 102 µM]
COC(=O)CC1Oc2ccccc2-n2cc(-c3ccccc3)nc21 (stereo not drawn) -1.05%
Cc1cccc(-n2c(Cc3cc(=O)[nH]c(=O)[nH]3)nnc2SCC(=O)Nc2cccc(C(F)(F)F)c2)c1 15.1% [at 102 µM]
CCCN1CCc2nc(N3CCN(C)CC3)ncc2C1 52.1%
CCCN(CC(=O)Nc1ccccc1OC)C(=O)CCC(=O)c1ccc(F)cc1 6.88% [at 102 µM]
N#Cc1ccc(OCC(=O)NC(=O)NC2CCS(=O)(=O)C2)cc1 (stereo not drawn) -2.17% [at 12.7 µM]
O=C(COc1ccccc1)OCc1cc(=O)n2nc(-c3cccs3)sc2n1 15.1%
Cc1ccsc1/C=C1\SC(N2CCOCC2)=NC1=O 12.5% [at 12.7 µM]
Cc1cc(C)nc(NC(=O)C(C)N2C(=O)c3ccccc3C2=O)n1 (stereo not drawn) -3.61% [at 102 µM]
Cc1cccc(N(C)C(=O)CS(=O)(=O)c2cccc3nsnc23)c1 9.05%
CCOC(=O)c1cc2c(=O)n3ccccc3nc2n(CCCOC)c1=NC(=O)C(C)Oc1ccccc1 (stereo not drawn) 6.36%
CC1(c2nnc(Cc3ccccc3)o2)CC(c2ccccc2F)=NO1 (stereo not drawn) -2.28% [at 2.33 µM]
CN(CC(=O)Nc1ccc(Cl)cc1)CC(=O)Nc1cccc2ccccc12 -44.6% [at 12.7 µM]
Cc1ccc(NC(=O)CSc2nc3c([nH]c4ccccc43)c(=O)n2-c2ccccc2)cc1Cl 0.779%
Cn1c(SCC(=O)N2CCCc3ccccc32)nc2ccccc2c1=O 21%
COc1ccccc1-n1ccnc1SCC(=O)NC(C)(C)C 19.7% [at 102 µM]
C=CCn1c(SCC(=O)NC23CC4CC(CC(C4)C2)C3)nc(O)cc1=O 18.6%
CCOc1ccc(-c2noc(CCC(=O)NC3CCCC3)n2)cc1OC 20.6% [at 102 µM]
COc1ccc(C(=O)CN2C(=O)NC3(CCc4ccccc43)C2=O)c(OC)c1 (stereo not drawn) 2.57%
COc1ccc(CCNC(=O)COc2ccc3c(c2)OCO3)cc1 13.4% [at 2.33 µM]
O=C(CCc1nc(CN2CCN(S(=O)(=O)c3ccc(Cl)cc3)CC2)no1)N1CCCCC1 -46.7%
COc1ccc(CCNC(=O)CCCn2c(=O)c3ccccc3n(Cc3ccc(C)cc3)c2=O)cc1OC -28%
O=C1CCc2cc(S(=O)(=O)Nc3ccc(C(F)(F)F)cc3)cc3c2N1CC3 -22.3% [at 0.501 µM]
COc1ccc(Cl)cc1NC(=O)CCC(=O)c1ccc(C)cc1 0.463%
COc1ccc(NC(=O)c2ccco2)cc1NC(=O)COc1ccc(C)c(C)c1 -5.49%
Cc1cc(Cl)ccc1NC(=O)Cc1ccc(NC(=O)N2CCCCc3ccccc32)cc1 7.58%
Cc1cc(C)cc(NC(=O)C(OC(=O)c2ccc(O)cc2)c2ccccc2)c1 (stereo not drawn) -7.57% [at 12.7 µM]
O=C(Nc1cccc([N+](=O)[O-])c1)Nn1cnnc1 14.3% [at 102 µM]
CCN1C(=O)/C(=c2\s/c(=C3\Sc4ccccc4N3C)c(=O)n2C)N(C)C1=S -35.3% [at 102 µM]
CCCCOC(=O)/C(C#N)=C/c1ccc(-c2cccc(C(F)(F)F)c2)o1 -1.47%
CC1CCc2sc(C(=O)NCC(c3ccco3)N3CCCCC3)cc2C1 (stereo not drawn) 4.92%
O=C(CSCC(=O)Nc1cccc([N+](=O)[O-])c1)Nc1ccccc1 -22.9%
N#Cc1cccc(OC(=O)c2ccc3c(=O)n4c(nc3c2)CCC4)c1 -1.34% [at 0.501 µM]
O=[N+]([O-])c1ccc(N2CCSCC2)cc1O -49.1% [at 102 µM]
Cc1cc(O)c(NC(=O)c2ccc(C)c([N+](=O)[O-])c2)cc1C 5.04% [at 102 µM]
O=C1CSC2(C(=O)N(Cc3ccccc3)c3ccccc32)N1c1cccc(F)c1 (stereo not drawn) -26.1%

Potency, active:
Cc1ccc(C(=O)NC(=S)Nc2ccc(N3CCOCC3)cc2)cc1 7.94 µM
CN1C(=O)/C(=C\c2cc(Br)cs2)c2ccccc21 10 µM
COc1ccc(/C=C/C(=O)c2cc(Br)ccc(=O)c2O)cc1 10 µM
COc1cc(OC)c(C(=O)Nc2ccc(N(C)C)cc2)cc1OC 4.47 µM
CCOc1cccc2cc(C(=O)OCC(=O)Nc3c(C)cccc3CC)c(=O)oc12 44.7 µM
O=C(CN1CCc2ccccc21)NC(c1ccccc1)c1ccccc1 39.8 µM
Cc1ccc(S(=O)(=O)N/N=C\c2cc3c(cc2[N+](=O)[O-])OCO3)cc1 5.62 µM
COc1ccccc1C1/C(=C(/O)c2ccc(OC(C)C)cc2)C(=O)C(=O)N1c1cc(C)on1 (stereo not drawn) 1.26 µM
CC(=O)Cc1nsc(NC(=O)c2csc3c2CCCC3)n1 2.51 µM
Cn1c(SCC(=O)N2CCOCC2)nnc1-c1ccc(NC(=O)c2ccccc2F)cc1 50.1 µM
N#C/C(=C/c1ccc(N2CCOCC2)o1)C(=O)N1CCOCC1 7.94 µM
Oc1ccc(Cn2cc[nH]c2=S)cc1 3.16 µM and 2.99 µM
COc1ccc(N2CCN(C3CCCCC3NS(=O)(=O)c3ccccc3)CC2)cc1 (stereo not drawn) 22.4 µM
CON(C)S(=O)(=O)c1ccc2c(c1)NC(=O)C1CCCN21 (stereo not drawn) 25.1 µM
OC(CNCCc1ccc(Cl)cc1Cl)COc1ccccc1 (stereo not drawn) 25.1 µM
CC[n+]1cc(C)ccc1/C=C/c1ccc(N(C)C)cc1 6.31 µM
Cc1nc(-c2ccc([N+](=O)[O-])cc2)c(-c2ccccc2)o1 15.8 µM
Cc1ccc(S(=O)(=O)N2CCCC(C(=O)N3CCN(C)CC3)C2)cc1 (stereo not drawn) 10 µM
CCCCN(CC(=O)Nc1cccc(S(=O)(=O)N2CCCC2)c1)Cc1nc2ccccc2c(=O)[nH]1 7.94 µM
CN(C)CCCn1c(N)c(C#N)c2nc(C#N)c(C#N)nc21 25.1 µM

Potency, inactive and 12.6 µM (active):
COC(=O)[C@H]1[C@H]2C[C@H]3c4[nH]c5ccccc5c4CCN3C[C@@H]2CC[C@@H]1O
